According to PubChem BioAssay (Tox21):
Results filed as inconclusive are left out. A number with no mark means an inactive call. Active and inactive are the calls of the source. The call rests on the fitted dose curve.

test: cAMP Responsive Elements (CRE) small molecule agonists, cell-based qHTS assay (AID 1963590); settings: CRE-bla HEK293T, beta-lactamase FRET ratio, 3 h; series mostly up to 92.4 µM; activation: at the top concentration
From the text: U.S. Tox21 Program National Center for Advancing Translational Sciences [NCATS] Division of Preclinical Innovation [DPI] U.S. Environmental Protection Agency [EPA] National Institutes of Environmental Health Sciences [NIEHS] National Toxicology Program [NTP] U.S. Food and Drug Administration [FDA] Tox21 Assay Overview: CREB (cyclic-AMP Responsive Element Binding Protein) is a cellular transcription factor. It binds to certain DNA sequences called cAMP Responsive Elements (CRE) and regulates the transcription of the genes. […] This cell line can be used to find agonists/antagonists of the cyclic AMP signaling pathway. The activation of the report gene under culture conditions can be detected by fluorescence intensity. This cell line has been used to screen the Tox21 10K compound library to identify agonists that induce oxidative stress.
Tox21 Assay Protocol Summary: CRE-bla Hek 293T cells were suspended in assay medium (DMEM containing 10% dialyzed FBS, 0.1 mM NEAA, 1 mM sodium pyruvate and 25 mM HEPES) and dispensed at 2,000 cells/5 uL /well into 1536-well black wall/clear bottom plates using a Multidrop Combi (ThermoFisher Scientific, Waltham, MA) dispenser. After the assay plates were incubated at 37 C/5% CO2 for 18 hrs, 23 nL of compounds dissolved in DMSO, positive controls or DMSO only was transferred to the assay plate by a pintool workstation (Kalypsys, San Diego, CA). After the plates were incubated at 37 C/5% CO2 for 3 hrs, 1 uL of LiveBLAzer B/G FRET substrate (Invitrogen, Carlsbad, CA) was added to each well using Bioraptr Flying Reagent Dispenser (FRD, Aurora Discovery, San Diego, CA). The plates were incubated at room temperature for 2 h.
On the % scale 0 is the no-effect control and ±100 the full control effect.

Structure (SMILES)	activation	Potency
CC1CCC(C(C)(C)S)C(=O)C1 (stereo not given)	-0.668%	–
Oc1ccc(OCc2ccccc2)cc1	1.35%	–
CC1(C)C2=CCCC(C)(C)[C@]23CC[C@H]1C3	-0.474%	–
NC(=O)Nc1ccccc1	0.277%	–
NC(=O)c1ccc([N+](=O)[O-])cc1Cl	–	inactive
CC(CCC(=O)O)C(=O)O (stereo not given)	0.489%	–
COC(=O)N[C@H](C(=O)N[C@@H](Cc1ccccc1)[C@@H](O)CN(Cc1ccc(-c2ccccn2)cc1)NC(=O)[C@@H](NC(=O)OC)C(C)(C)C)C(C)(C)C	1.49% [at 42.5 µM]	–
CC(=O)S[C@H](C(=O)N[C@H]1Cc2ccccc2[C@H]2CCC[C@@H](C(=O)O)N2C1=O)C(C)C	-1.41%	–
CCCCc1ccc2cccc(S(=O)(=O)O)c2c1	-1.05%	–
CCOC=C(C(=O)OCC)C(=O)OCC	-0.896%	–
Clc1ccc2c(Cl)ccnc2c1	-0.743%	–
OCCN1CCN(CCCN2c3ccccc3C=Cc3ccccc32)CC1	1.85% [at 42.5 µM]	–
CC(C)(CO)[C@@H](O)C(=O)NCCC(=O)O	-0.0637%	–
CCCCCCCCCCCC(=O)OC[C@@H](O)[C@H]1OC[C@H](OCCO)[C@H]1OCCO	0.361%	–
CCCCOC(O)CC (stereo not given)	0.143%	–
Cc1ccc(C(C)c2ccc(C)c(C)c2)cc1C	0.249%	–
FC(F)(F)C(Cl)(Cl)Cl	-0.199%	–
Cc1cc(C)cc(O)c1	–	inactive
CCCCCCOC(=O)C(C)CC (stereo not given)	0.305%	–
Cc1cccnc1	–	inactive

Structure (SMILES)	activation	Potency
FC(F)(F)C(F)(F)C(F)(F)C(F)(F)C(F)(F)C(F)(F)CCI	0.267% [at 42.5 µM]	–
O=S(=O)(O)CCN1CCN(CCO)CC1	-0.361%	–
C[C@@H]1CCN(C(=O)[C@H](CCCN=C(N)N)NS(=O)(=O)c2cccc3c2NC[C@H](C)C3)[C@@H](C(=O)O)C1	0.243% [at 42.5 µM]	–
Oc1cccc2ccccc12	–	inactive
CCCc1c2oc(C(=O)O)cc(=O)c2cc2c(=O)cc(C(=O)O)n(CC)c12	-0.509% [at 42.5 µM]	–
CC/C=C\CC1=C(C)CCC1=O	1.02%	–
CC#N	8.4%	–
O=[N+]([O-])c1ccc(CCO)cc1	1.31%	–
CC(=O)O[C@@H]1CC2C3CCc4cc(OC(=O)c5ccccc5)ccc4C3CCC2(C)[C@H]1OC(C)=O (stereo not given in full)	0.0696% [at 42.5 µM]	–
COc1ccc(COC(C)=O)cc1	–	inactive
Cc1cc(C)cc(OCC2CNC(=O)O2)c1 (stereo not given)	-1.55% [at 42.5 µM]	–
CCC(C)(Oc1ccc(C2(c3ccc(OC(C)(CC)C(=O)O)cc3)CCCCC2)cc1)C(=O)O (stereo not given)	0.159% [at 42.5 µM]	–
CC(=O)/C=C/C1C(C)=CCC(C)C1(C)C (stereo not given)	0.785%	–
C/C=C/C(=O)CCCC	-1.03%	–
Oc1ccccc1O	–	inactive
Cc1ccc(/C(=C\CN2CCCC2)c2ccccn2)cc1	-4.77% [at 42.5 µM]	–
CC/C=C\CCOC(=O)CCCCC	-0.273%	–
CC(C)c1cc2c(cc1S(=O)(=O)O)[C@@]1(C)CCC[C@@](C)(C(=O)O)[C@@H]1CC2	-0.388% [at 42.5 µM]	–
CC1CC(OC(=O)c2ccccc2O)CC(C)(C)C1 (stereo not given)	–	inactive
COC(C)(C)CCO	1.9%	–
